Inconclusive results are not listed. Entries that show only a call come without a potency. Calls of active or inactive are those of the source. Calls come from the whole dose curve.
What follows are molecules tested against Peroxisome proliferator-activated receptor gamma (Homo sapiens) (UniProt P37231) (assay: qHTS assay to identify small molecule antagonists of the peroxisome proliferator-activated receptor gamma (PPARg) signaling pathway (AID 743191; note: nearly all actives have a fitted effect of over 30% in size)). Details: HEK293H PPARg-UAS-bla, beta-lactamase ratio, antagonist, 17 h; series mostly up to 62.6 µM.
Peroxisome proliferator-activated receptor gamma (Homo sapiens), sequence (P37231 whole entry, looked up): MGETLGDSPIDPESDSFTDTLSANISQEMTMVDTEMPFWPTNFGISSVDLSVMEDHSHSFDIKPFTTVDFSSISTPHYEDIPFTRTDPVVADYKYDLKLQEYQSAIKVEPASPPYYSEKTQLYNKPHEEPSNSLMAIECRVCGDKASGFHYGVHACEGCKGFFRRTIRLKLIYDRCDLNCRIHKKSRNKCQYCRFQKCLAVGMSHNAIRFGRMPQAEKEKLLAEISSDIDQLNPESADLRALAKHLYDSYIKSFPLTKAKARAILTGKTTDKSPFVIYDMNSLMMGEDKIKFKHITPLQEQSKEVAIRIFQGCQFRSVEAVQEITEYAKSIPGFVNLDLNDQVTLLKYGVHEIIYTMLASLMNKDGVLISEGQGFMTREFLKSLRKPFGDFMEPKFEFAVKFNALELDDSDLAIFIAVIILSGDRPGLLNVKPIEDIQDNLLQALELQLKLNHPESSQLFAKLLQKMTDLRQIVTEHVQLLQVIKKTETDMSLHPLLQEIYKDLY
From the text: U.S. Tox21 Program National Center for Advancing Translational Sciences [NCATS] NIH Chemical Genomics Center [NCGC] U.S. Environmental Protection Agency [EPA] National Institutes of Environmental Health Sciences [NIEHS] National Toxicology Program [NTP] U.S. Food and Drug Administration [FDA] Tox21 Assay Overview: The peroxisome proliferator-activated receptors (PPARs) are lipid-activated transcription factors of the nuclear receptor superfamily with three distinct subtypes namely PPAR alpha, PPAR delta (also called PPAR beta) and PPAR gamma (PPARg). All these subtypes heterodimerize with Retinoid X receptor (RXR) and these heterodimers regulate transcription of various genes. PPAR-gamma receptor (glitazone receptor) is involved in the regulation of glucose and lipid metabolism. To identify the compounds that inhibit PPAR-gamma signaling, GeneBLAzer PPAR gamma UAS-bla HEK293H cell line (Invitrogen, Carlsbad, CA, USA) containing a beta-lactamase reporter gene under control of an Upstream Activator Sequence (UAS) was used to screen the Tox21 compound library.
Tox21 Assay Protocol Summary: PPARg-bla cells were dispensed at 3000 cells/6uL/well in 1536-well black wall/clear bottom plates using a Multidrop Combi (Thermo Fisher Scientific, Waltham, MA) dispenser. After the assay plates were incubated at 37C and 5% CO2 for 5 h, 23 nL of compounds dissolved in DMSO, positive controls or DMSO only was transferred to the assay plate by a Pintool station (Kalypsys, San Diego, CA). The assay plates were incubated at 37C for 17 h. After 1 uL of LiveBLAzerTM B/G FRET substrate was added using a Bioraptr Flying Reagent Dispenser (FRD) workstation (Beckman Coulter, Indianapolis, IN, USA), the plates were incubated at room temperature for 1 h, and fluorescence intensity was measured by an Envision plate reader (PerkinElmer, Shelton, CT).
Potency is the fitted concentration of half-maximal effect.

SMILES | Potency
COc1ccc(-c2cc(=S)ss2)cc1 | inactive
CCCCCCCCCCCCCCCCCC(=O)OCC(CC)CCCC (stereo not given) | inactive
CS(=O)(=O)c1ccc([C@@H](C[C@H]2CCC(=O)C2)C(=O)Nc2cnccn2)cc1Cl | inactive
COC(=O)c1sccc1S(N)(=O)=O | inactive
O=P(O)(O)Oc1ccccc1 | inactive
CC(C)c1ccc(C(=O)N=C(N)N)cc1S(C)(=O)=O | inactive
O=C1NC(=O)c2cccc3cccc1c23 | inactive
COc1ccc(-n2nc(C(F)F)cc2-c2ccc(S(C)=O)cc2)cc1 (stereo not given) | inactive
CC1C(C)(C)C2=C(C(=O)CCC2)C1(C)C (stereo not given) | inactive
CCCCCCCC(=O)Oc1c(Br)cc(C#N)cc1Br | 34.5 µM (active)
CCOC(=O)Oc1ccc(CCNC(=O)[C@H](CCSC)NC(C)=O)cc1OC(=O)OCC | inactive
Cc1cc(CCCOc2c(C)cc(-c3noc(C(F)(F)F)n3)cc2C)on1 | inactive
O=C(O)CCC(=O)c1ccc(-c2ccccc2)cc1 | inactive
CCCCCCCCCCCCCCN(C)C | inactive
CC(=O)OCC(C)C | inactive
O=C(O)c1cc(Cl)cc(Cl)c1O | inactive
Cc1ccc(N(CCO)CCO)cc1 | inactive
O=c1[nH]c2cc(C(F)(F)F)c(N3CCOCC3)cc2n(CP(=O)(O)O)c1=O | inactive
CC(C)(C)CCCCCCOC(=O)c1ccccc1C(=O)OCCCCCCC(C)(C)C | inactive
O=C1[C@@H]2[C@H]3CC[C@H](C3)[C@@H]2C(=O)N1CCCCN1CCN(c2ncccn2)CC1 | inactive

SMILES | Potency
O=C(O)c1ccc(O)cc1O | inactive
CNc1c2c(nn1C)CCCC2 | inactive
O=C(C(=O)c1ccco1)c1ccco1 | inactive
c1ccc(CCCc2ccncc2)cc1 | inactive
CC(C)COC(=O)c1ccc(O)cc1 | inactive
CCN(Cc1cccc(S(=O)(=O)O)c1)c1ccc(C(=C2C=CC(=[N+](CC)Cc3cccc(S(=O)(=O)O)c3)C=C2)c2ccc(O)cc2S(=O)(=O)[O-])cc1 | inactive
C=CC(=O)NC(C)C | inactive
COc1ccc(C2C(=O)c3ccccc3C2=O)cc1 | inactive
C=CCOC(=O)COCCC(C)C | inactive
Cc1ccc(S(=O)(=O)NC(=O)NC2CCCCC2)cc1 | inactive
C[C@@H]1C[C@H]2[C@@H]3CCC4=CC(=O)C=C[C@]4(C)[C@@]3(F)[C@@H](O)C[C@]2(C)[C@@]1(O)C(=O)COP(=O)(O)O | inactive
CC(C)(C)C1(CCc2ccc(Cl)cc2)CO1 (stereo not given) | inactive
CCCCCCCCCCCCCCCC(=O)OCC | inactive
O=C(NC(Cc1cc(=O)[nH]c2ccccc12)C(=O)O)c1ccc(Cl)cc1 (stereo not given) | inactive
NC(=O)CCCCC(N)=O | inactive
CC(CCc1ccc(O)cc1)NCCc1ccc(O)c(O)c1 (stereo not given) | inactive
Cc1ccc(NC(=O)N(C)C)cc1NC(=O)N(C)C | inactive
Cc1ccc(N(CC2=NCCN2)c2cccc(O)c2)cc1 | inactive
CCN(CC)C(=O)/C(C#N)=C/c1cc(O)c(O)c([N+](=O)[O-])c1 | inactive
O=C(Oc1ccccc1)c1ccc2ccccc2c1O | inactive

From PubChem BioAssay (Tox21)
